From PubChem BioAssay AID651699 (Sanford-Burnham Center for Chemical Genomics, 2012)
About 2,100 (0.58%) of roughly 360,000 compounds were called active. No stated cut-off is given here; in the data, active means inhibition above about 36%; inactive means the rest. For the sample, actives were picked, then their nearest neighbours and some compounds at random.

target: NEDD8-conjugating enzyme Ubc12 (Homo sapiens) + NEDD8-activating enzyme E1 regulatory subunit (Homo sapiens) (UniProt P61081+Q13564); test: NEDD8 transfer onto cullin, blockade – biochemical, TR-FRET, uHTS, NAE and Ubc12, primary screen (AID 651699); conditions: TR-FRET cullin neddylation, at 25 µM, hits give high values
Sequence (P61081 whole entry, looked up): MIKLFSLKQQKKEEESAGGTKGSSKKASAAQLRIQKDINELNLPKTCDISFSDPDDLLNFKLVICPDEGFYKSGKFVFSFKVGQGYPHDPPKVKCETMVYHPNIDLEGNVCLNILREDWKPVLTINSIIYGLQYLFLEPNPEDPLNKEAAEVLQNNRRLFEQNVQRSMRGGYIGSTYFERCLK
Sequence (Q13564 whole entry, looked up): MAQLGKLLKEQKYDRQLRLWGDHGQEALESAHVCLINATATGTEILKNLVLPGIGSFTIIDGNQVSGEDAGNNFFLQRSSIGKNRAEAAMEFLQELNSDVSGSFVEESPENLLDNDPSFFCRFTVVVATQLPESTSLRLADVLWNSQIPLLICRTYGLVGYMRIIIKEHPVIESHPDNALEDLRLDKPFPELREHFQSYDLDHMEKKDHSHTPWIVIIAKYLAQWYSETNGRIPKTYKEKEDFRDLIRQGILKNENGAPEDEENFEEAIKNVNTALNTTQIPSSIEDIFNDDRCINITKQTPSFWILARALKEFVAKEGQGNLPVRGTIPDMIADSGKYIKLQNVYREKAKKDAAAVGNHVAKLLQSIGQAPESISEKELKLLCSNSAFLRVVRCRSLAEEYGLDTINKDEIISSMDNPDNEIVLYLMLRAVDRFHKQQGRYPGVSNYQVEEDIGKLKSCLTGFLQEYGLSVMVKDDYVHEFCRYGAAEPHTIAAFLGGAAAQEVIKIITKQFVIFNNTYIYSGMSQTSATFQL

Row | SMILES | inhibition
1 | NC(=O)Cn1cc(/C=N\NS(=O)(=O)c2ccccc2)c2ccccc21 | -17.8% (inactive)
2 | COCCNC(=O)CN(Cc1ccco1)C(=O)CCC(=O)Nc1nccs1 | 0.84% (inactive)
3 | C[N+](C)(C)CCNC(=O)c1cc[n+](Cc2ccccc2)c(/C=N/O)c1 | -22.5% (inactive)
4 | COc1ccc(/C=C/C(=O)OCC(=O)N2CCN(S(=O)(=O)c3ccc(C)cc3C)CC2)cc1OC | 24.4% (inactive)
5 | COc1ccc(CC(N)c2csc(NC(=O)NC(c3ccccc3)c3ccccc3)n2)cc1 (centres undefined) | -1.83% (inactive)
6 | O=c1cc(CN2CCCCCCC2)c2c(ccc3ccccc32)o1 | 47.4% (active)
7 | Cc1ccc(/C=C2\CCn3c2nc2cc(C(=O)O)ccc2c3=O)c(C)c1 | 31.9% (inactive)
8 | Cc1ccc(S(=O)(=O)NNC(=O)Nc2cccc3ccccc23)cc1 | -0.11% (inactive)
9 | COc1ccc(N2C(=O)CC(Sc3n[nH]c(-c4ccc(C)cc4)n3)C2=O)cc1 (centres undefined) | 0.38% (inactive)
10 | COC(=O)C1=CN(C)C=C(C(=O)OC)C1c1ccc(Cl)cc1Cl | 42.5% (active)
11 | CS(=O)(=O)Nc1ccc(C2=NN(S(C)(=O)=O)C(c3cccs3)C2)cc1 (centres undefined) | 51.1% (active)
12 | O=C(CN1C(=O)CC(c2ccccc2)=Nc2ccccc21)NC1CCCCC1 | -13.9% (inactive)
13 | CCOC(=O)N1CCC(NC(=O)CN2C(=O)COc3ccc(C(C)(C)C)cc32)CC1 | -0.68% (inactive)
14 | O=C1c2cccc(OCC(=O)N3N=C(c4cccs4)CC3c3ccc(F)cc3)c2CCN1Cc1ccccc1 (centres undefined) | -25.8% (inactive)
15 | Cc1nc2ccc(S(=O)(=O)NC(C(=O)N3CCCCCC3)C(C)C)cc2s1 (centres undefined) | 1.31% (inactive)
16 | CCCn1nc(NS(=O)(=O)c2ccc(F)cc2)c2cc3ccccc3nc21 | -5.34% (inactive)
17 | O=C(Cn1nnc(-c2ccccc2)n1)N/N=C/c1ccc(-c2ccc(Cl)cc2)o1 | 28.8% (inactive)
18 | O=C1c2ccccc2C(c2nc3ccccc3[nH]2)N1c1ccccc1 (centres undefined) | 4.84% (inactive)
19 | COc1cc(C2C(C(=O)c3cccs3)=C(O)C(=O)N2CCN2CCOCC2)ccc1OCCC(C)C (centres undefined) | -13.5% (inactive)
20 | O=C1c2cccc3cccc(c23)N1CN1CCN(c2ccccn2)CC1 | 38.1% (active)
21 | CC(=O)/C(=N\Nc1ccc(Cl)cc1Cl)Sc1cccc2cccnc12 | -3.61% (inactive)
22 | COc1ccc(Br)cc1/C=N/Nc1ccc(S(=O)(=O)Nc2ccccc2C(=O)O)cc1[N+](=O)[O-] | -8.62% (inactive)
23 | COc1ccc(C2C(C(C)=O)=C(O)C(=O)N2CCc2c[nH]c3ccccc23)cc1 (centres undefined) | -15.3% (inactive)
24 | CN(CC(=O)Nc1ccc(F)c(F)c1F)C(=O)C1CC(=O)N(C2CCCC2)C1 (centres undefined) | 1.3% (inactive)
25 | CCOc1ccc2nc(Cl)c(C3CC(c4ccccc4)=NN3C(=O)c3cccs3)cc2c1 (centres undefined) | -162% (inactive)
26 | COC(=O)c1cc2c(N)c(C(=O)c3ccc(Cl)cc3)sc2nc1C(OC)OC | 12.2% (inactive)
27 | O=C(NCCCO)c1cc2c([nH]c3ccccc32)c(-c2ccc(F)cc2)n1 | 44.3% (active)

Row | SMILES | inhibition
28 | CCN(CC(=O)NCc1cccs1)c1nnnn1-c1ccccc1 | 0.19% (inactive)
29 | Cc1cc(=O)[nH]c(SCc2ccc(Cl)cc2)n1 | -1.58% (inactive)
30 | COc1ccc(S(=O)(=O)N2CCN(C)CC2)c(C)c1 | -9.29% (inactive)
31 | COc1cccc(C2c3[nH]c4ccccc4c3CCN2Cc2cccc(C)n2)c1 (centres undefined) | 48.7% (active)
32 | O=c1cc(CN2CCN(c3cccc(Cl)c3)CC2)c2cc3c(cc2o1)CCCC3 | -45.2% (inactive)
33 | OC(COCc1ccco1)CN1CCN(c2ccccc2)CC1 (centres undefined) | -1.36% (inactive)
34 | Cc1ccc(C(=O)NNC(=O)OC(C)(C)C)c(Cl)c1 | -8.95% (inactive)
35 | COc1ccc(OC)c(C(C)NC(=S)Nc2ccc(S(=O)(=O)Nc3ncccn3)cc2)c1 (centres undefined) | 5.42% (inactive)
36 | COc1cc(F)c(C2=CC(=O)CC(C)(C)C2)cc1F | -23.8% (inactive)
37 | CCOc1ccc2ccccc2c1/C=N/NC(=O)c1c(C)cc(C)[nH]c1=O | -12.9% (inactive)
38 | COc1ccc2[nH]c(C(=O)N/N=C/c3cc(OC)c(OC)c(OC)c3)cc2c1 | 59.3% (active)
39 | CCOc1cc(C2C(C(=O)OC)=CN(C3CCCC3)C=C2C(=O)OC)cc(Br)c1O | -306% (inactive)
40 | Cc1cccn2c(=O)c3cc(C(=O)NCCN4CCOCC4)c(=N)n(Cc4cccnc4)c3nc12 | 68.3% (active)
41 | COc1ccc(CCN2C(=O)C3CC=C(C)CC3C2=O)cc1OC (centres undefined) | 1.1% (inactive)
42 | Cc1cnc(CN(C)C(=O)C2CCC(=O)N(CCc3cccc(F)c3)C2)[nH]1 (centres undefined) | -3.06% (inactive)
43 | O=C(N/N=C/c1ccoc1)c1ccc(Cl)cc1Cl | 1.29% (inactive)
44 | CC(C)C1N=C2c3ccccc3N=C(SCC(=O)c3ccc(O)c(O)c3)N2C1=O (centres undefined) | -18.8% (inactive)
45 | COc1ccc(NC(=O)C2=NNC(=O)CC2)cc1S(=O)(=O)N1CCCCC1 | -1.74% (inactive)
46 | COc1cccc(/C=C/C(=O)OCC(=O)N2CCCc3ccccc32)c1 | 40.6% (active)
47 | COc1cccc(Cn2cc(/C=N/NC(=O)c3cc(O)cc(O)c3)c3ccccc32)c1 | 57.8% (active)
48 | CCCNC(=O)CCn1nc(-c2ccccc2)c2ccccc2c1=O | -0.32% (inactive)
49 | CC(C)(C)OC(=O)NNc1c2ccccc2nc2ccccc12 | 48% (active)
50 | CSCCC(NC(=O)c1ccc(Cl)cc1Cl)C(=O)NNC(=O)c1csc(N2CCOCC2)n1 (centres undefined) | 31% (inactive)
51 | O=C(NNC(=O)C1CCC1)c1ccccc1 | -19.3% (inactive)
52 | COc1ccc(N(CC(=O)N/N=C/c2cccs2)S(=O)(=O)c2ccc(OC)c(OC)c2)cc1 | -15.8% (inactive)
53 | Cc1ccc2cc(C#N)c(NCCNC(=S)NCCCN3CCOCC3)nc2c1 | 50.7% (active)
54 | O=C(NCc1cccnc1)Nc1cccc(NC(=O)NCc2cccnc2)c1F | 2.41% (inactive)
